Reference: PubChem BioAssay (Tox21)
Inconclusive results are not listed. Active and inactive are the calls of the source. Calls follow the shape of the dose curve; as a rule, active = well fitted curve in the direction sought with a large enough effect in the repeat runs; inconclusive = weak or mixed curves; inactive = no such curve, though single readings can be large; an effect the other way counts as inactive or inconclusive.

Tests used:
[1] = qHTS RealTime-Glo MT Cell Viability Assay in HEK293 cells - 16 hour (AID 1224872); also: top concentration of the series differs between compounds; nearly all actives have a fitted effect of over 50% in size
How it was run: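 Viability tracked continuously by luminescence as live cells reduce a prosubstrate for NanoLuc; HEK293 cells preincubated 5 h, compound-treated at 37 C, and read at 0, 8, 16, 24, 32 and 40 h.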

[2] = qHTS RealTime-Glo MT Cell Viability Assay in HepG2 cells - 8 hour (AID 1224873); also: nearly all actives have a fitted effect of over 55% in size
How it was run: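 HepG2 cells mixed with RealTime-Glo MT reagents (NanoLuc plus cell-permeant prosubstrate) were seeded at 600 cells/well, incubated 5 h at 37 C/5% CO2, then pinned with compounds in DMSO; nonlytic luminescence tracked viability during 40 h treatment.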

[3] = qHTS RealTime-Glo MT Cell Viability Assay in HEK293 cells - 40 hour (AID 1224874); settings: RealTime-Glo luminescence; max response: hits give low values; also: nearly all actives have a fitted effect of over 50% in size
How it was run: (§1)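 Measured as luminescence from the same continuously cultured HEK293 wells at successive time points (0, 8, 16, 24, 32, 40 h) after compound addition. Reagent present from seeding; dosing at 5 h; incubation 37 C.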

[4] = A CellTox Green Cytotoxicity Assay to monitor cytotoxicity in HEK293 cells - 24 hour (AID 1224875); also: series mostly up to about 77 µM; nearly all actives have a fitted effect of over 45% in size
How it was run: (§2)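 Homogeneous no-lysis format: HEK293 cell suspension mixed with CellTox Green reagent, seeded, incubated 5 h at 37 C/5% CO2, then dosed by pintool with compound in DMSO.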

[5] = A CellTox Green Cytotoxicity Assay to monitor cytotoxicity in HepG2 cells - 16 hour (AID 1224876); also: nearly all actives have a fitted effect of over 45% in size
How it was run: (§3)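 Fluorescent DNA-binding dye, 600 HepG2 cells/well, 5 h preincubation then compound in DMSO; same plates read at 0–40 h, 37 C.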

[6] = A CellTox Green Cytotoxicity Assay to monitor cytotoxicity in HepG2 cells - 24 hour (AID 1224878); also: nearly all actives have a fitted effect of over 45% in size
How it was run: as §3

[7] = qHTS RealTime-Glo MT Cell Viability Assay in HEK293 cells - 0 hour (AID 1224880); also: top concentration of the series differs between compounds; nearly all actives have a fitted effect of over 45% in size
How it was run: as §1

[8] = A CellTox Green Cytotoxicity Assay to monitor cytotoxicity in HEK293 cells - 32 hour (AID 1224881); also: nearly all actives have a fitted effect of over 40% in size
How it was run: as §2

[9] = A CellTox Green Cytotoxicity Assay to monitor cytotoxicity in HepG2 cells - 40 hour (AID 1224879); also: nearly all actives have a fitted effect of over 40% in size
How it was run: as §3

[10] = qHTS RealTime-Glo MT Cell Viability Assay in HepG2 cells - 32 hour (AID 1224877); also: nearly all actives have a fitted effect of over 55% in size
How it was run: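 Viability was tracked continuously by NanoLuc luminescence from prosubstrate reduced by living HepG2 cells, at successive time points over 40 h of compound exposure. Cells with reagent were preincubated 5 h at 37 °C before compound addition.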
% is scaled to controls: 0 for no effect and ±100 for the full control effect.

O=C(O)C1CCC(C(=O)O)CC1 (stereo not drawn)
inactive: Potency [1] | Potency [2] | max response [3] -2.66% | Potency [4] | Potency [5] | Potency [6] | Potency [7] | Potency [8]

COC(Cc1ccccc1)OC
inactive: Potency [1] | Potency [2] | max response [3] 17.4% | Potency [4] | Potency [5] | Potency [6] | Potency [9] | Potency [7] | Potency [8]

N#Cc1c(F)cccc1F
inactive: Potency [1] | Potency [2] | max response [3] -15.1% | Potency [4] | Potency [5] | Potency [6] | Potency [9] | Potency [7] | Potency [8]

CC1=CC(=O)/C(=C(/C)O)C(=O)O1
inactive: Potency [1] | Potency [2] | max response [3] 16.6% | Potency [4] | Potency [10] | Potency [6] | Potency [9] | Potency [7] | Potency [8]

CCOc1nc2cccc(C(=O)O)c2n1Cc1ccc(-c2ccccc2-c2nn[nH]n2)cc1
inactive: Potency [1] | Potency [2] | max response [3] 9.75% | Potency [4] | Potency [5] | Potency [6] | Potency [9] | Potency [8]

CCOC(=O)C1=NN(c2ccccc2)C(=O)C1
inactive: Potency [1] | Potency [2] | max response [3] 1.57% | Potency [4] | Potency [5] | Potency [6] | Potency [9] | Potency [7] | Potency [8]

CCCCCC(CO)CCC (stereo not drawn)
inactive: Potency [1] | Potency [2] | max response [3] 1.02% | Potency [4] | Potency [5] | Potency [6] | Potency [9] | Potency [7] | Potency [8]

CN(C)CC[C@@H](c1ccc(Br)cc1)c1ccccn1
inactive: Potency [1] | Potency [2] | max response [3] -14.2% | Potency [4] | Potency [5] | Potency [10] | Potency [6] | Potency [8]

CCCCOC(=O)/C=C\C(=O)OCCCC
inactive: Potency [1] | Potency [2] | max response [3] -0.0674% | Potency [4] | Potency [10] | Potency [6] | Potency [9] | Potency [7] | Potency [8]

C[C@@H](C1=C(CCN(C)C)Cc2ccccc21)c1ccccn1
inactive: Potency [1] | Potency [2] | max response [3] -16.8% | Potency [4] | Potency [5] | Potency [10] | Potency [6] | Potency [8]

COCCO
inactive: Potency [1] | Potency [2] | max response [3] 11.8% | Potency [4] | Potency [10] | Potency [6] | Potency [9] | Potency [7] | Potency [8]

CCN(CC)CCOC(=O)C1(c2ccccc2)CCCC1
inactive: Potency [1] | Potency [2] | max response [3] -9.49% | Potency [4] | Potency [5] | Potency [10] | Potency [6] | Potency [8]

CC1(C)[C@H]2CC[C@]1(C)[C@H](O)C2
inactive: Potency [1] | Potency [2] | max response [3] -5.57% | Potency [4] | Potency [5] | Potency [6] | Potency [9] | Potency [7] | Potency [8]

C=C(C)C(=O)OCCN(C)C
inactive: Potency [1] | Potency [2] | max response [3] 0.256% | Potency [4] | Potency [5] | Potency [6] | Potency [7] | Potency [8]

O=CNc1ccccc1
inactive: Potency [1] | Potency [2] | max response [3] -8.05% | Potency [4] | Potency [10] | Potency [6] | Potency [9] | Potency [7] | Potency [8]

CCOC(=S)SSC(=S)OCC
inactive: Potency [1] | Potency [2] | max response [3] 1.68% | Potency [4] | Potency [10] | Potency [6] | Potency [9] | Potency [7] | Potency [8]

C=CCCCCCC
inactive: Potency [1] | Potency [2] | max response [3] 9.99% | Potency [4] | Potency [5] | Potency [6] | Potency [8]

CC(C)NCC(O)c1cc(O)cc(O)c1 (stereo not drawn)
inactive: Potency [1] | Potency [2] | max response [3] 1.47% | Potency [4] | Potency [5] | Potency [6] | Potency [7] | Potency [8]
